Results: PubChem BioAssay (NCI)
Compounds without any hit were thinned out: in the full panel of roughly 79,000, 15% have a hit. The source made the active and inactive calls. Cut-off read from the data, not from the text of the source: active = growth inhibition above about 70%; inactive = the rest.

Columns and labels:
[1] = NCI Yeast Anticancer Drug Screen. Data for the rad52 strain (AID 147);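 note: 0% = growth of vehicle-treated control cultures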; conditions: S. cerevisiae rad52 mutant growth inhibition, hits give high values
Procedure, shortened: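 The repair-mutant yeast strain was incubated with compounds, then growth was read and inhibition derived relative to vehicle.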

[2] = NCI Yeast Anticancer Drug Screen. Data for the wt1 strain (AID 149);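 note: 0% = growth of vehicle-treated wt1 cultures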; conditions: S. cerevisiae wt1 strain (SPY 50644) growth inhibition, hits give high values
Procedure, shortened: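 Using yeast strain wt1, compound-induced growth inhibition was determined against vehicle-treated cultures.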

[3] = NCI Yeast Anticancer Drug Screen. Data for the rad50EPP+ strain (AID 151);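 note: 0% = growth of vehicle-treated control cultures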; conditions: S. cerevisiae rad50 mutant strain, hits give high values
Procedure, shortened: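 Vehicle-normalised growth inhibition; rad50EPP+ yeast strain, altered in DNA damage repair, compound-treated.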

[4] = NCI Yeast Anticancer Drug Screen. Data for the mgt1 strain (AID 153); conditions: S. cerevisiae mgt1 mutant growth inhibition, hits give high values
Procedure, shortened: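 Vehicle-normalized growth inhibition is determined in mgt1 yeast, a strain selected for a defined alteration in DNA repair or cell cycle control.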

[5] = NCI Yeast Anticancer Drug Screen. Data for the rad50 strain (AID 155);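 note: 0% = growth of vehicle-only cultures of the same strain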; conditions: S. cerevisiae rad50 strain growth inhibition, hits give high values
Procedure, shortened: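 Relative growth inhibition (compound vs vehicle) was measured in yeast with a defined repair-gene alteration.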

[6] = NCI Yeast Anticancer Drug Screen. Data for the mec2-1 strain (AID 157); conditions: S. cerevisiae mec2-1 strain, hits give high values
Procedure, shortened: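 Mutant yeast (mec2-1) grown with compound; growth inhibition relative to vehicle control reported.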

[7] = NCI Yeast Anticancer Drug Screen. Data for the rad14 strain (AID 159);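 note: 0% = growth of vehicle-treated control cultures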; conditions: S. cerevisiae rad14 strain growth inhibition, hits give high values
Procedure, shortened: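 Screen for anticancer potential: a yeast strain altered in DNA damage repair is grown with compound, and reduced growth is quantified against vehicle controls.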

[8] = NCI Yeast Anticancer Drug Screen. Data for the sgs1 mgt1 strain (AID 161);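 note: 0% = growth of cultures given vehicle only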; conditions: S. cerevisiae sgs1 mgt1 strain, hits give high values
Procedure, shortened: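 Growth of a repair-deficient yeast mutant was monitored after compound treatment and expressed as inhibition relative to vehicle-treated cultures.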

[9] = NCI Yeast Anticancer Drug Screen. Data for the CLN2oe strain (AID 163);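 note: 0% = growth of vehicle-only control cultures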; conditions: S. cerevisiae CLN2oe strain, hits give high values
Procedure, shortened: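 Compounds are applied to yeast harbouring a defined cell-cycle control change; reduced growth compared with vehicle-treated controls gives the value.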

[10] = NCI Yeast Anticancer Drug Screen. Data for the cln2 rad14 strain (AID 165);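 note: 0% = growth equal to vehicle treated cultures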; conditions: S. cerevisiae cln2 rad14 strain, hits give high values
Procedure, shortened: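 Readout is yeast growth inhibition versus vehicle-treated controls, using a strain with cln2 and rad14 alterations exposed to compound.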

[11] = NCI Yeast Anticancer Drug Screen. Data for the bub3 strain (AID 167); conditions: S. cerevisiae bub3 mutant strain, hits give high values
Procedure, shortened: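 Screening used yeast with an engineered genetic alteration affecting cell cycle control. Compound-exposed cultures were compared with vehicle cultures, and reduced growth was taken as inhibition.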

[12] = NCI Yeast Anticancer Drug Screen. Data for the wt2 strain (AID 169);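 note: 0% = growth of vehicle-treated yeast cultures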; conditions: S. cerevisiae wt2 strain growth inhibition, hits give high values
Procedure, shortened: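 Against vehicle-treated controls, the growth of yeast exposed to each compound was compared, and the inhibition was recorded.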

[13] = NCI Yeast Anticancer Drug Screen. Data for the mlh1 strain (AID 171);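 note: 0% = growth of vehicle-treated control cultures of the same strain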; conditions: S. cerevisiae mlh1 strain growth inhibition, hits give high values
Procedure, shortened: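 Measured: yeast growth. Reference: vehicle-treated controls. Organism: strain with a defined alteration affecting DNA damage repair or cell cycle control, treated with compound.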

[14] = NCI Yeast Anticancer Drug Screen. Data for the sgs1 strain (AID 173);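 note: 0% = growth of vehicle-only control cultures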; conditions: S. cerevisiae sgs1 mutant, hits give high values
Procedure, shortened: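 Each compound was added to cultures of the altered yeast strain. Growth was recorded, and inhibition was derived by comparison with vehicle controls.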

[15] = NCI Yeast Anticancer Drug Screen. Data for the mlh1 rad18 strain (AID 175); conditions: S. cerevisiae mlh1 rad18 strain growth inhibition, hits give high values
Procedure, shortened: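 Genetically defined yeast (DNA repair-deficient) exposed to compounds; growth inhibition determined relative to vehicle.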

[16] = at 5.0 µM (retest, dose inferred, filed as 0.5)
[17] = at 50.0 µM (retest, dose inferred, filed as 5.0)

Measured: growth inhibition

COc1ccc(C(OCC2OC(n3cnc4c(=O)n(Cc5ccccc5[N+](=O)[O-])nnc43)C(O)C2O)(c2ccccc2)c2ccc(OC)cc2)cc1 (stereo not drawn)
active: [5]; at 50.0 µM 89.2% | [6]; at 50.0 µM 91.4% | [8]; [17] 97% | [8]; at 50.0 µM 91.6% | [10]; [17] 88% | [10]; at 50.0 µM 88.7% | [11]; [17] 96% | [11]; at 50.0 µM 89.4% | [15]; at 50.0 µM 89.5%
inactive: [1]; at 1.2 µM 12% | [1]; at 3.7 µM 16% | [1]; at 11.0 µM 18% | [1]; at 33.0 µM 19% | [1]; at 100.0 µM 15% | [2]; at 1.2 µM -18% | [2]; at 3.7 µM -11% | [2]; at 11.0 µM -2% | [2]; at 33.0 µM -4% | [2]; at 100.0 µM -2% | [3]; at 1.2 µM 8% | [3]; at 3.7 µM 8% | [3]; at 11.0 µM -5% | [3]; at 33.0 µM -7% | [3]; at 100.0 µM -15% | [4]; at 1.2 µM 9% | [4]; at 3.7 µM 5% | [4]; at 11.0 µM 20% | [4]; at 33.0 µM 25% | [4]; at 100.0 µM 20% | [5]; at 1.2 µM 22% | [5]; at 3.7 µM 24% | [5]; [16] 17% | [5]; at 11.0 µM 26% | [5]; at 33.0 µM 18% | [5]; [17] 35% | [5]; at 100.0 µM 17% | [6]; at 1.2 µM 14% | [6]; at 3.7 µM 13% | [6]; [16] 14% | [6]; at 11.0 µM 15% | [6]; at 33.0 µM 22% | [6]; [17] 33% | [6]; at 100.0 µM 9% | [7]; at 1.2 µM -23% | [7]; at 3.7 µM -22% | [7]; at 11.0 µM -25% | [7]; at 33.0 µM -28% | [7]; at 100.0 µM -31% | [8]; [16] 0% | [9]; at 1.2 µM 9% | [9]; at 3.7 µM -4% | [9]; at 11.0 µM -7% | [9]; at 33.0 µM 11% | [9]; at 100.0 µM -3% | [10]; [16] 2% | [11]; at 1.2 µM 32% | [11]; at 3.7 µM 26% | [11]; [16] 7% | [11]; at 11.0 µM 23% | [11]; at 33.0 µM 26% | [11]; at 100.0 µM 14% | [12]; at 1.2 µM 1% | [12]; at 3.7 µM -4% | [12]; at 11.0 µM 6% | [12]; at 33.0 µM 13% | [12]; at 100.0 µM 6% | [13]; at 1.2 µM -8% | [13]; at 3.7 µM -2% | [13]; at 11.0 µM -2% | [13]; at 33.0 µM 3% | [13]; at 100.0 µM -4% | [14]; at 1.2 µM -10% | [14]; at 3.7 µM -20% | [14]; at 11.0 µM -10% | [14]; at 33.0 µM -5% | [14]; at 100.0 µM 8% | [15]; [16] 21% | [15]; [17] 23%
